Calls of active or inactive are those of the source.
Experiments:
[1] = binders of probe aFSTL3 on microarray, primary screen, stem cell growth factor project, biochemical, small-molecule microarray, fluorescence 635/667 (AID 1064); conditions: higher = more signal;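 note: measures binding of the biotinylated anti-FSTL3 antibody to printed compounds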
[2] = binders from COS7 lysate, DM2A8 probe, primary screen, torsin A project, cell lysate, small-molecule microarray, fluorescence 635/667 (AID 1065); conditions: higher = more signal, COS7 lysate expressing mutant human TOR1A
[3] = binders of probe aFGF2 on microarray, primary screen, stem cell growth factor project, biochemical, small-molecule microarray, fluorescence 635/667 (AID 1067); conditions: higher = more signal;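 note: measures binding of biotinylated aFGF2 protein to printed compounds on slides; z-score merges feature fluorescence and signal-to-noise across triplicate slides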
[4] = binders of probe aFGF10 on microarray, primary screen, stem cell growth factor project, biochemical, small-molecule microarray, fluorescence 635/667 (AID 1071); conditions: higher = more signal;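 note: score merges 667 nm spot intensity and signal to noise from triplicate slides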
[5] = target: Neurogenic locus notch homolog protein 2 (Homo sapiens) (UniProt Q04721); experiment: Notch2 binders on small-molecule microarrays, primary screen, biochemical, small-molecule microarray, 635 nm fluorescence, stem cell growth factors (AID 1073); conditions: Notch2 binding, higher = more signal
Neurogenic locus notch homolog protein 2 (Homo sapiens), sequence (Q04721 whole entry, looked up, canonical isoform): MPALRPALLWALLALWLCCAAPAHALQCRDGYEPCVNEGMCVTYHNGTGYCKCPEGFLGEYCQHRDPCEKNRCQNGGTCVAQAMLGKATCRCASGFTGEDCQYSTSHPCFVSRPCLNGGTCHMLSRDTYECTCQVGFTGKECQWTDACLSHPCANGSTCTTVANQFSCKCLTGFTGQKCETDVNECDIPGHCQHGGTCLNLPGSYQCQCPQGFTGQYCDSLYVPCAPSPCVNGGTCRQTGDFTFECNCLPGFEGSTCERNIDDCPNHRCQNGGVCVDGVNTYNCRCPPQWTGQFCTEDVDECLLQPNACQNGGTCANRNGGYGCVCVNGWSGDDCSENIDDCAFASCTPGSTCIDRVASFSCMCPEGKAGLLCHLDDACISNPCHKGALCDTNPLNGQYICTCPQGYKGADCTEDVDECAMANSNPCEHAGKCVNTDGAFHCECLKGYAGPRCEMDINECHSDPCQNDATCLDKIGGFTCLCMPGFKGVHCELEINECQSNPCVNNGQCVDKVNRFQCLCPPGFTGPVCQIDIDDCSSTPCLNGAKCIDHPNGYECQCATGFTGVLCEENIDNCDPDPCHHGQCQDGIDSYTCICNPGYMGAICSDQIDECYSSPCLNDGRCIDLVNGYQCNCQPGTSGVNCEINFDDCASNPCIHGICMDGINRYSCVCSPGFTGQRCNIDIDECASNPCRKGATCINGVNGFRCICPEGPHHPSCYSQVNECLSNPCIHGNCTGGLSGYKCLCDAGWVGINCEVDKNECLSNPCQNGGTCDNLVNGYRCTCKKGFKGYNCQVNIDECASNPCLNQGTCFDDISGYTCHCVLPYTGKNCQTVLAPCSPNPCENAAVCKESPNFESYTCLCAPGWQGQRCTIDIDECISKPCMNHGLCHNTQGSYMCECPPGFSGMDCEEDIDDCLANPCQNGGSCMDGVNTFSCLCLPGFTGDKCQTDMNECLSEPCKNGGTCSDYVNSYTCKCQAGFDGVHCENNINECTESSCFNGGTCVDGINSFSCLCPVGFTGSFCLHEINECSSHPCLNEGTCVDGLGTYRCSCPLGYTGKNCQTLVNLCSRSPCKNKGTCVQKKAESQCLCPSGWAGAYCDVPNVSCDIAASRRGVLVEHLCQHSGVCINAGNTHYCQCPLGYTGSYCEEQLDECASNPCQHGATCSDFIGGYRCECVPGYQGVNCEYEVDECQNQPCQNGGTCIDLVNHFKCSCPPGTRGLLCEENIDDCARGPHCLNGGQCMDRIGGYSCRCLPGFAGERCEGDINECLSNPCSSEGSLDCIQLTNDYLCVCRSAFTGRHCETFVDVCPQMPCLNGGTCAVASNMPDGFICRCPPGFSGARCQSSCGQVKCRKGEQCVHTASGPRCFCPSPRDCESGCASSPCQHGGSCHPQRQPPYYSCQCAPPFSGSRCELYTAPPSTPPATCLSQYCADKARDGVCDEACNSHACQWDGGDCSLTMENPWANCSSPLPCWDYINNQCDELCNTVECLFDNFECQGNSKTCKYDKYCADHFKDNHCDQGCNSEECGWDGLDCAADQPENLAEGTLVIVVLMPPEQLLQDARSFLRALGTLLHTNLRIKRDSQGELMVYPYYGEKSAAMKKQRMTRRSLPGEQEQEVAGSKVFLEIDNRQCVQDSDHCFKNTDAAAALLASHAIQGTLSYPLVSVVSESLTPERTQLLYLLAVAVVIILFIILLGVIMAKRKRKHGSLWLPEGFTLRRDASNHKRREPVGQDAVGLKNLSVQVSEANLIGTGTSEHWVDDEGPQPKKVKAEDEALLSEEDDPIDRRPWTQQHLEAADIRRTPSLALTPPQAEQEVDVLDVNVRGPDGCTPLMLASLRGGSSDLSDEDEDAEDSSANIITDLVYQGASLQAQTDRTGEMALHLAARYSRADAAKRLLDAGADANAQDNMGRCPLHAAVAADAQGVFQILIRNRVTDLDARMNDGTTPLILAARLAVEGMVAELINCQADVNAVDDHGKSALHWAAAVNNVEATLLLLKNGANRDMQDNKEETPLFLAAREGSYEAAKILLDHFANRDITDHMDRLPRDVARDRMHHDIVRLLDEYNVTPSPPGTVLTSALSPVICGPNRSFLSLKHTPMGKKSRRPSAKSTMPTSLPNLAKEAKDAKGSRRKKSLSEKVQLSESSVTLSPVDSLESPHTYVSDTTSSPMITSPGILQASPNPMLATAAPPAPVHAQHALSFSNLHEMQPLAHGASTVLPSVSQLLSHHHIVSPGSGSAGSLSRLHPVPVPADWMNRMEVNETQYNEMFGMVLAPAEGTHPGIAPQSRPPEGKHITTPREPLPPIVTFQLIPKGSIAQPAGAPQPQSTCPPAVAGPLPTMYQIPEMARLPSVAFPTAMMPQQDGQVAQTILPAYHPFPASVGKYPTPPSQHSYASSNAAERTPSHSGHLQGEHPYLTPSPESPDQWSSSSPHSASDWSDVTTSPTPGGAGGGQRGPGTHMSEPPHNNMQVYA

[6] = target: Pro-neuregulin-1, membrane-bound isoform (Homo sapiens) (UniProt Q02297); experiment: NRG1 binders on small-molecule microarrays, primary screen, psychiatric disease protein project, biochemical, small-molecule microarray, fluorescence 635/667 (AID 1075); conditions: NRG1 binding, 635 nm fluorescence, higher = more signal;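 note: score combines 667 nm spot fluorescence with signal to noise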
[7] = system: Neuregulin-1 EGF-like domain; experiment: binders of neuregulin-1 EGF-like domain, primary screen, biochemical, small-molecule microarray, 635 nm fluorescence (AID 1081); conditions: small-molecule microarray binding, higher = more signal;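 note: binding of the protein to compounds printed on small-molecule microarray slides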
[8] = FRG1 promoter luciferase signal modulators, primary screen, FRG1 inhibition for FSHD, cell-based, C2C12 myotubes, firefly/Renilla luciferase, luminescence (AID 1084); conditions: higher = more signal, called active from +8 up or from −8 down
[9] = binders of probe aFST on microarray, primary screen, stem cell growth factor project, biochemical, small-molecule microarray, fluorescence 635/667 (AID 1086); conditions: higher = more signal;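 note: score merges 667 nm fluorescence with signal-to-noise of each printed compound spot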
[10] = binders of probe aHhip on microarray, primary screen, stem cell growth factor project, biochemical, small-molecule microarray, fluorescence 635/667 (AID 1087); conditions: higher = more signal;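 note: score merges spot fluorescence at 667nm with spot signal to noise ratio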
[11] = system: PRMT1 (protein arginine N-methyltransferase 1); experiment: PRMT1 binders on small-molecule microarrays, primary screen, biochemical, small-molecule microarray, 635 nm fluorescence (AID 1088); conditions: small-molecule microarray binding, higher = more signal;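 note: binding of Prmt1 protein to compounds spotted on small-molecule microarray slides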
[12] = yeast growth modulation, basal conditions, primary screen, YJM789 clinical isolate, OD600, 24 h (AID 1089);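 note: growth of clinical yeast isolate S. cerevisiae YJM 789 seeded 1000 cells per well; test concentration not given here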; conditions: S. cerevisiae YJM789 growth, higher = more signal, called active from +8 up or from −8 down
[13] = fission yeast growth modulation, primary screen, strain 972, OD600, 24 h, no modulator (AID 1090);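 note: basal condition with compound alone and no growth modifier present; test concentration not given here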; conditions: S. pombe 972 growth, higher = more signal, called active from +8 up or from −8 down
[14] = S. cerevisiae growth modulation with rapamycin, primary screen, strain BY4716, OD600, 96 h (AID 1091); conditions: higher = more signal, called active from +8 up or from −8 down; note: test concentration not given here
[15] = target: Torsin-1A-interacting protein 2 (Homo sapiens) (UniProt Q8NFQ8); experiment: LULL1 binders on small-molecule microarray, primary screen, cell lysate, human LULL1 lysate, 635/667 nm fluorescence (AID 1092); conditions: hLULL1 lysate binding, 635 nm fluorescence, higher = more signal;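 note: probe is lysate of COS7 cells overexpressing human LULL1; score merges per-feature 667 nm fluorescence with signal-to-noise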
[16] = E. coli growth modulation, two-sided OD650, primary screen, E. coli filamentation project, strain DRC41, 24 h (AID 1093); conditions: OD650, 24 h, higher = more signal, called active from +8 up or from −8 down;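 note: MC1000 strain lacking acrAB efflux and sulA so SOS filamentation is blocked; test concentration not given here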
[17] = small-molecule microarray binders of probe aLefty2, primary screen, biochemical, biotinylated probe, 635/667 nm fluorescence (AID 1094); conditions: higher = more signal;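 note: score merges spot fluorescence near 667 nm with spot signal-to-noise ratio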
[18] = system: Noggin (protein binding on small-molecule microarray); experiment: Noggin binders on small-molecule microarray, primary screen, biochemical, 635/667 nm fluorescence (AID 1095); conditions: 635 nm fluorescence, higher = more signal;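 note: score merges 667 nm feature fluorescence with signal to noise over triplicate slides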
[19] = target: Neurogenic locus notch homolog protein 3 (Homo sapiens) (UniProt Q9UM47); experiment: NOTCH3 binders on small-molecule microarray, primary screen, biochemical, 635/667 nm fluorescence (AID 1096); conditions: NOTCH3 binding, 635 nm fluorescence, higher = more signal
Neurogenic locus notch homolog protein 3 (Homo sapiens), sequence (Q9UM47 whole entry, looked up): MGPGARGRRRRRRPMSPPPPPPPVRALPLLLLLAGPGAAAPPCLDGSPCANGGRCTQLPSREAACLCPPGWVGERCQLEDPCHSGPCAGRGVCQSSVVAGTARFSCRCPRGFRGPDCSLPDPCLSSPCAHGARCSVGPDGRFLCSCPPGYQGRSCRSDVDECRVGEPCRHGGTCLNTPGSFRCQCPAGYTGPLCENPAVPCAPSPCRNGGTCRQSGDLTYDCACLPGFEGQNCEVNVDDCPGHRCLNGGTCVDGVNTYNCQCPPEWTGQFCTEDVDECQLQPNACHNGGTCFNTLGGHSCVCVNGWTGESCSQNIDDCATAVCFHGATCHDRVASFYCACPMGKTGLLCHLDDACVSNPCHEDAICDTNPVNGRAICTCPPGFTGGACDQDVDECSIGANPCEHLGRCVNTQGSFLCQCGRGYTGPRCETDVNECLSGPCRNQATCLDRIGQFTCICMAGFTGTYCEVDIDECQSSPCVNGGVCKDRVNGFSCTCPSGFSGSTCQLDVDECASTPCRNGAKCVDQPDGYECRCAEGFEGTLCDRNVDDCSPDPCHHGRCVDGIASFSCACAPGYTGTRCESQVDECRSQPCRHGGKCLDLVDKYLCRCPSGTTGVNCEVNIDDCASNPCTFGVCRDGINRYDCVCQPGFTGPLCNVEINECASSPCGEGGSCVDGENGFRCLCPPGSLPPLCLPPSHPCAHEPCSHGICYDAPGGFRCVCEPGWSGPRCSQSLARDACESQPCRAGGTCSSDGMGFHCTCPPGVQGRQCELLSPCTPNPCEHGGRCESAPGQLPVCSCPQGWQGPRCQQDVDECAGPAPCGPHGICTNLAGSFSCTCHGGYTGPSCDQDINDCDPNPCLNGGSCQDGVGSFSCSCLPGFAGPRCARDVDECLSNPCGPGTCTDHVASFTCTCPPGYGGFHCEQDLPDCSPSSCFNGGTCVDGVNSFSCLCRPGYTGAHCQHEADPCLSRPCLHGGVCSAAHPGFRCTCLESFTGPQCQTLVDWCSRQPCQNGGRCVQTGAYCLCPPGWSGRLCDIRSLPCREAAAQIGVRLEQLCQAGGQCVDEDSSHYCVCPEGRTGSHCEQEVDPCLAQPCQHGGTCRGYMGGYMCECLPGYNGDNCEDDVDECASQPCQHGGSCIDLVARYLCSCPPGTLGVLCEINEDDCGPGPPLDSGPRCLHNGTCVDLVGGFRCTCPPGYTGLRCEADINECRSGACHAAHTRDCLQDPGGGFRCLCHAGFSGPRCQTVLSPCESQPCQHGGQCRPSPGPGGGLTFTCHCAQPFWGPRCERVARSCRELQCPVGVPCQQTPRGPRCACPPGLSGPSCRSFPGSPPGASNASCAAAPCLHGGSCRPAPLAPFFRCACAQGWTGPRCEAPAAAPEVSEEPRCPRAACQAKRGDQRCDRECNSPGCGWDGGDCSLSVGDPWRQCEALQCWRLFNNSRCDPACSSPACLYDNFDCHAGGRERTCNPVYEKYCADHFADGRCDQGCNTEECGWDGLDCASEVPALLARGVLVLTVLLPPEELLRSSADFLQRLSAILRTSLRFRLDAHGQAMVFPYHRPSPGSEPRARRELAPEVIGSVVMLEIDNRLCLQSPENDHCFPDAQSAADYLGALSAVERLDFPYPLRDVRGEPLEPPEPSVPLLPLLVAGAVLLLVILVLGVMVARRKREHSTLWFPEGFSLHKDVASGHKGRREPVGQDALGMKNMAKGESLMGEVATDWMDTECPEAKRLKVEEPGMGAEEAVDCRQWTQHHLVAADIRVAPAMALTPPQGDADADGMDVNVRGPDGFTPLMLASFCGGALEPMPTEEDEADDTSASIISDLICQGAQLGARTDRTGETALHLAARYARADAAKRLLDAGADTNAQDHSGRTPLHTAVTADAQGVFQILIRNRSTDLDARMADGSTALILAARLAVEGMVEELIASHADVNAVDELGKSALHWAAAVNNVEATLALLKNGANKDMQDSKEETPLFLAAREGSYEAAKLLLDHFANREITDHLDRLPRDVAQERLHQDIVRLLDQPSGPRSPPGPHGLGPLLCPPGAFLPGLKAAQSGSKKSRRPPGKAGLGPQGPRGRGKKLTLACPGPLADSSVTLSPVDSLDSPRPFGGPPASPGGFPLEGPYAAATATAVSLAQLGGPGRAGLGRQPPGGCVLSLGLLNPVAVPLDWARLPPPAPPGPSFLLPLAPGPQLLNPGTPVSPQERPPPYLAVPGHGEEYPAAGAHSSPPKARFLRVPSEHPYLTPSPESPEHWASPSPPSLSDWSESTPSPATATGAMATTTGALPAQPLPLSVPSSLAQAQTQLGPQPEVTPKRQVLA

[20] = small-molecule microarray binders of probe aEGFR, primary screen, biochemical, biotinylated probe, 635/667 nm fluorescence (AID 1097); conditions: higher = more signal;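 note: probe is a biotinylated anti-EGFR antibody binding compounds printed on slides; score combines fluorescence near 667 nm and signal to noise of each spot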

| Compound | composite z-score [1] | composite z-score [2] | composite z-score [3] | composite z-score [4] | composite z-score [5] | composite z-score [6] | composite z-score [7] | z-score [8] | composite z-score [9] | composite z-score [10] | composite z-score [11] | z-score [12] | z-score [13] | z-score [14] | composite z-score [15] | z-score [16] | composite z-score [17] | composite z-score [18] | composite z-score [19] | composite z-score [20] |
| --- | --- | --- | --- | --- | --- | --- | --- | --- | --- | --- | --- | --- | --- | --- | --- | --- | --- | --- | --- | --- |
| C=CCC(OC(C)=O)[C@@H]1[C@@H](N(Cc2cccc3ccccc23)C(=O)c2cccc3ccccc23)c2cc(OCCCO)ccc2N1C(=O)Cc1ccc(OC)cc1 (stereo not given in full) | -0.0733 | -0.136 | -0.0569 | 0.108 | 0.568 | 0.123 | 0.193 | -1.64 (inactive) | 0.03 | -0.0994 | 0.435 | -1.17 (inactive) | -1.59 (inactive) | -0.8 (inactive) | 1.52 | 2.09 (inactive) | -0.121 | 0.0439 | 0.171 | 0.0073 |
| CCCNC(=O)[C@@H]1c2ccccc2C(=O)N(Cc2cc(C(F)(F)F)cc(C(F)(F)F)c2)[C@H]1c1ccc(CO)cc1 | 0.684 | -0.27 | 0.0064 | 0.0859 | 0.394 | 0.519 | 1.2 | -0.0626 (inactive) | 0.361 | 0.0895 | 1.09 | 0.73 (inactive) | -1.69 (inactive) | -0.262 (inactive) | 1.34 | 0.315 (inactive) | 0.0758 | 0.261 | 0.523 | -0.0255 |
| COCCCNC(=O)[C@@]1(Cc2ccccc2CN=[N+]=[N-])COC(c2ccc(OCCCO)cc2)=N1 | 1.14 | 1.3 | 0.302 | 1.07 | 1.28 | 1.84 | 1.28 | -2.53 (inactive) | 0.934 | -0.277 | 1.54 | 1.14 (inactive) | -2.56 (inactive) | 0.0898 (inactive) | 3.17 | 2.36 (inactive) | 0.374 | -0.434 | 0.964 | 0.294 |
| CC(C)C[C@@H]1NC(=O)[C@H]2C[C@@H](C(=O)NCCCC[N+](C)(C)C)[C@@H](c3cccc(OCCO)c3)N2C1=O | -0.746 | 1.9 | -0.138 | 0.253 | -0.942 | 1.95 | 1.43 | 0.683 (inactive) | -0.233 | -0.717 | 0.617 | -0.276 (inactive) | -0.262 (inactive) | -2.33 (inactive) | 3.37 | 0.395 (inactive) | -0.348 | 1.21 | 1.03 | 0.009 |
| COc1ccc([Si](C)(C)[C@@H]2[C@@H](CCn3cc([C@H](O)c4ccccc4)nn3)O[C@]3(C(=O)N(C)c4c(Br)cc(C)cc43)[C@H]2C)cc1 | 0.114 | 0.301 | -0.116 | -0.246 | -0.802 | -0.115 | -0.288 | -2.54 (inactive) | -0.43 | 0.154 | -0.0221 | -2.54 (inactive) | -0.793 (inactive) | 0.406 (inactive) | 0.215 | 2.87 (inactive) | -0.0295 | 0.0639 | -0.707 | 0.0089 |
| CC(C)(C)OC(=O)CC[C@@]12N=C(c3ccc(OCCCO)cc3)O[C@@H]1c1ccccc1N(Cc1ccccc1)C2=O | 0.96 | 0.842 | -0.0481 | -0.422 | 0.246 | 0.778 | 1.21 | -3.31 (inactive) | 0.439 | -0.0645 | 1.32 | 0.0492 (inactive) | -1.2 (inactive) | 3.98 (inactive) | 3.26 | 1.55 (inactive) | 0.0622 | 0.753 | 1.05 | -0.0497 |
| C=C(COC)/C(=C/C[C@H](OC(C)=O)c1ccc(CO)o1)c1cnc2ccccc2c1 | -0.17 | 1.29 | -0.0316 | 0.665 | 1.4 | 0.64 | 1.01 | -0.524 (inactive) | 0.314 | -0.0024 | 1.41 | -0.342 (inactive) | -0.897 (inactive) | -1.06 (inactive) | 2.48 | 1.15 (inactive) | -0.0208 | 1.55 | 1.04 | -0.0616 |
| CC(C)NC(=O)[C@@H]1c2ccccc2C(=O)N(Cc2cc(F)cc(C(F)(F)F)c2)[C@H]1c1ccc(CO)cc1 | 1.02 | -0.197 | -0.141 | -1.12 | -0.636 | 0.433 | 0.844 | 0.842 (inactive) | 0.136 | -0.149 | -0.305 | -0.354 (inactive) | -0.92 (inactive) | -1.17 (inactive) | 2.48 | 1.52 (inactive) | 0.0071 | -1.34 | -0.706 | 0.0629 |
| CO[C@H]1O[C@H](CO)[C@@H](OC(=O)Nc2ccccc2)[C@H](OC(=O)Nc2ccccc2-c2ccccc2)[C@@H]1OC(=O)Nc1ccccc1-c1ccccc1 | -0.711 | 0.606 | -0.0141 | 0.901 | 1.49 | 1.7 | 1.31 | -0.979 (inactive) | 0.325 | -0.0346 | 1.53 | 1.17 (inactive) | -0.271 (inactive) | -0.471 (inactive) | 3.13 | 1.36 (inactive) | 0.0623 | 0.926 | 1.06 | 0.423 |

Source: PubChem BioAssay
